Values without a mark were called inactive. No rule for the calls is given here.
target: Pantothenate synthetase (Mycobacterium tuberculosis (strain ATCC 25618 / H37Rv)) (UniProt P9WIL5); experiment: Recombinant Mtb pantothenate synthetase (PanC) inhibitors, coupled enzyme, confirmatory (AID 375); conditions: coupled enzyme assay; at 10 µM, hits give high values;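 also: 0% = full reaction with vehicle and 100% = no enzyme background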
Sequence (P9WIL5 whole entry, looked up): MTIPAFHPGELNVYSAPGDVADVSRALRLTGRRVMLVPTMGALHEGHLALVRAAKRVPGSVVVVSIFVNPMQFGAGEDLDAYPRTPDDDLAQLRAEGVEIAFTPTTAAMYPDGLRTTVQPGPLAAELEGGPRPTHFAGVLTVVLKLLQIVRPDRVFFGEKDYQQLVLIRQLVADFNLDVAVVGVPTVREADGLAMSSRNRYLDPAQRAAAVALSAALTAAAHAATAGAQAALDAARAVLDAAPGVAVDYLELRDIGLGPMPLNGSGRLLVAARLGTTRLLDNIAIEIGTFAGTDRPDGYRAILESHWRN

| Structure (SMILES) | inhibition [%] |
| --- | --- |
| Fc1cccc(Nc2cc(-n3cccn3)ncn2)c1 | 3 |
| O=C(OCc1nnc(-c2ccccc2)o1)c1ccc(S(=O)(=O)NCc2ccco2)cc1 | 0 |
| CC(C)(C)C1CCc2c(sc3c2C(=O)NC(c2ccco2)N3)C1 (stereo not drawn) | 2 |
| COc1ccccc1-c1cc(C(=O)NCCCn2ccnc2)no1 | 0 |
| Cc1cccc(Nc2ccccc2C(=O)O)c1C | 4 |
| Cc1ccc(C)n1-c1ccc(N2CCOCC2)cc1 | 0 |
| CCCCCC1CC(CC(C)C(=O)Nc2nncs2)C(=O)O1 (stereo not drawn) | 9 |
| CC(C)C(=O)Nc1cccc(NC(=O)c2cccnc2)c1 | 1 |
| O=C(c1ccco1)N1CCN(c2cccc(Cl)c2)CC1 | 0 |
| CCCc1ccc(Oc2cn[nH]c2-c2ccc(O)c(C)c2O)cc1 | 0 |
| COC(=O)CNc1nc(C2CC2)nc2c1nnn2Cc1ccccc1Cl | 6 |
| COc1cc(NC(=O)CN(c2cc(C)cc(C)c2)S(=O)(=O)c2c(C)noc2C)cc(OC)c1 | 0 |
| COC(=O)Cn1c(=NC(=O)CSCC(=O)Nc2cc(C)on2)sc2ccccc21 | 0 |
| Cc1sc2ncn3ncnc3c2c1C | 0 |
| Cc1ccc(C)c(S(=O)(=O)NCc2cccnc2)c1 | 7 |
| CCCCN=CC1=C(O)C(C(=O)OC)C(C)(C)CC1=O (stereo not drawn) | 0 |
| Cc1ccc(C(=O)CSc2nnc(-c3cccnc3)n2N)cc1 | 5 |
| CC12CN3CC(C)(CN(C1)C3c1cc(Br)ccc1O)C2=O (stereo not drawn) | 0 |
